# Source: PubChem BioAssay (EPA / NIEHS)
# Inconclusive results are not listed. The source made the active and inactive calls. Rule for the calls: active = hit-call score of the fitted dose curve at least 0.9, where 1 is the maximum; inconclusive = response in the unintended direction; inactive = score below 0.9.
# Target: Cytochrome P450 3A4 (Homo sapiens) (UniProt P08684)
# Test: NVS_ADME_hCYP3A4: NovaScreen (NVS) CYP450-related Enzyme Activity (ADME) Assay for human CYP3A4 (AID 2283110)
# Summary of the method: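 Cell-free assay using insect-cell-expressed human CYP3A4 with a fluorogenic substrate; fluorescence intensity was read 0.33 hour after dosing. Loss of signal relative to acetonitrile vehicle indicated inhibition. Primary single-concentration screen at 10 uM, in duplicate, then concentration series.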
# Chain of Cytochrome P450 3A4 (Homo sapiens) (P08684 whole entry, looked up): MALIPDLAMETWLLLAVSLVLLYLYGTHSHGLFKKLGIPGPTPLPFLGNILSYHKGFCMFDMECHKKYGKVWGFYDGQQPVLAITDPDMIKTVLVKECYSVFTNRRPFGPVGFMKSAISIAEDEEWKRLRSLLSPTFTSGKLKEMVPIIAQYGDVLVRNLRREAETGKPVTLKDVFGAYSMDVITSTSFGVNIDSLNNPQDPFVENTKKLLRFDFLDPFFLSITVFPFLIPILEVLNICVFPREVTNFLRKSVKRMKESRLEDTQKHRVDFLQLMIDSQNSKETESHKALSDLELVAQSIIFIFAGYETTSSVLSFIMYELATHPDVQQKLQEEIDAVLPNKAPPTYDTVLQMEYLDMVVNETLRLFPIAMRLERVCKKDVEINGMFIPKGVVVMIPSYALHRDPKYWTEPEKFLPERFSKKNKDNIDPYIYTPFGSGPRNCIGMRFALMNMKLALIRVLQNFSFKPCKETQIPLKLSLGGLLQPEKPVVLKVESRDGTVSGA
SMILES,outcome,AC50
NCCO,inactive,–
CCc1c(C(=O)NN2CCCCC2)nn(-c2ccc(Cl)cc2Cl)c1-c1ccc(Br)cc1,inactive,–
C=CCOC(=O)c1ccccc1C(=O)OCC=C,–,6.19 µM (active)
COc1ccc2c(c1)c(CC(=O)O)c(C)n2C(=O)c1ccc(Cl)cc1,–,10 µM (active)
COc1ccc(S(=O)(=O)N2C(=O)[C@@](c3ccccc3OC)(N3C[C@H](O)C[C@H]3C(=O)N(C)C)c3cc(Cl)ccc32)c(OC)c1,–,4.57 µM (active)

# Target: Cytochrome P450 2C19 (Homo sapiens) (UniProt P33261)
# Test: NVS_ADME_hCYP2C19: NovaScreen (NVS) CYP450-related Enzyme Activity (ADME) Assay for human CYP2C19 (AID 2283113);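 for AC50: potency for inhibition seen as loss of fluorescent signal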
# Summary of the method: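 Fluorescence intensity was measured 1 hour after chemicals were added to insect-cell-derived recombinant CYP2C19 with fluorogenic substrate. Decreased signal versus acetonitrile control was taken as reduced enzyme activity; initial testing used 10 uM in duplicate.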
SMILES,AC50,outcome
CCCCC(CC)COC(=O)CC(C(=O)OCC(CC)CCCC)S(=O)(=O)O (stereo unspecified),4.49 µM (active),–
Cc1c(C(=O)O)c(O)cc2c1C(=O)c1c(O)c([C@@H]3O[C@H](CO)[C@@H](O)[C@H](O)[C@H]3O)c(O)c(O)c1C2=O,–,inactive
CC1=C(/C=C/C(C)=C/C=C/C(C)=C/CO)C(C)(C)CCC1,–,inactive
CN1CCN(Cc2cc(-c3ccc4[nH]c(=O)oc4c3)co2)[C@@H](c2ccc(F)cc2)C1,–,inactive
Oc1ccc2c(c1)OC[C@@H](N1CCC(O)(c3ccc(F)cc3)CC1)[C@H]2O,7.71 µM (active),–
Cc1cccc([N+](=O)[O-])c1C,18.6 µM (active),–
CCc1c(C(=O)NN2CCCCC2)nn(-c2ccc(Cl)cc2Cl)c1-c1ccc(Br)cc1,–,inactive
C=CCOC(=O)c1ccccc1C(=O)OCC=C,2.99 µM (active),–
CNCc1cc(F)ccc1Oc1ccc(Cl)c(Cl)c1,1.11 µM (active),–
COc1ccc(S(=O)(=O)N2C(=O)[C@@](c3ccccc3OC)(N3C[C@H](O)C[C@H]3C(=O)N(C)C)c3cc(Cl)ccc32)c(OC)c1,6.95 µM (active),–
CCOC(=O)CCC(=O)OCC,15.4 µM (active),–
